# Measured values as given in PubChem BioAssay.
# The source made the active and inactive calls.
# Legend:
# [1] = binders of probe aFSTL3 on microarray, primary screen, stem cell growth factor project, biochemical, small-molecule microarray, fluorescence 635/667 (AID 1064); settings: higher = more signal;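 note: measures binding of the biotinylated anti-FSTL3 antibody to printed compounds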
# [2] = binders from COS7 lysate, DM2A8 probe, primary screen, torsin A project, cell lysate, small-molecule microarray, fluorescence 635/667 (AID 1065); settings: higher = more signal, COS7 lysate expressing mutant human TOR1A
# [3] = binders of probe aFGF2 on microarray, primary screen, stem cell growth factor project, biochemical, small-molecule microarray, fluorescence 635/667 (AID 1067); settings: higher = more signal;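 note: measures binding of biotinylated aFGF2 protein to printed compounds on slides; z-score merges feature fluorescence and signal-to-noise across triplicate slides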
# [4] = binders of probe aFGF10 on microarray, primary screen, stem cell growth factor project, biochemical, small-molecule microarray, fluorescence 635/667 (AID 1071); settings: higher = more signal;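 note: score merges 667 nm spot intensity and signal to noise from triplicate slides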
# [5] = biological target: Neurogenic locus notch homolog protein 2 (Homo sapiens) (UniProt Q04721); test: Notch2 binders on small-molecule microarrays, primary screen, biochemical, small-molecule microarray, 635 nm fluorescence, stem cell growth factors (AID 1073); settings: Notch2 binding, higher = more signal
# [6] = biological target: Pro-neuregulin-1, membrane-bound isoform (Homo sapiens) (UniProt Q02297); test: NRG1 binders on small-molecule microarrays, primary screen, psychiatric disease protein project, biochemical, small-molecule microarray, fluorescence 635/667 (AID 1075); settings: NRG1 binding, 635 nm fluorescence, higher = more signal;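 note: score combines 667 nm spot fluorescence with signal to noise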
# [7] = system: Neuregulin-1 EGF-like domain; test: binders of neuregulin-1 EGF-like domain, primary screen, biochemical, small-molecule microarray, 635 nm fluorescence (AID 1081); settings: small-molecule microarray binding, higher = more signal;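 note: binding of the protein to compounds printed on small-molecule microarray slides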
# [8] = FRG1 promoter luciferase signal modulators, primary screen, FRG1 inhibition for FSHD, cell-based, C2C12 myotubes, firefly/Renilla luciferase, luminescence (AID 1084); settings: higher = more signal, called active from +8 up or from −8 down
# [9] = binders of probe aFST on microarray, primary screen, stem cell growth factor project, biochemical, small-molecule microarray, fluorescence 635/667 (AID 1086); settings: higher = more signal;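 note: score merges 667 nm fluorescence with signal-to-noise of each printed compound spot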
# [10] = binders of probe aHhip on microarray, primary screen, stem cell growth factor project, biochemical, small-molecule microarray, fluorescence 635/667 (AID 1087); settings: higher = more signal;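 note: score merges spot fluorescence at 667nm with spot signal to noise ratio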
# [11] = system: PRMT1 (protein arginine N-methyltransferase 1); test: PRMT1 binders on small-molecule microarrays, primary screen, biochemical, small-molecule microarray, 635 nm fluorescence (AID 1088); settings: small-molecule microarray binding, higher = more signal;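 note: binding of Prmt1 protein to compounds spotted on small-molecule microarray slides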
# [12] = yeast growth modulation, basal conditions, primary screen, YJM789 clinical isolate, OD600, 24 h (AID 1089);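 note: growth of clinical yeast isolate S. cerevisiae YJM 789 seeded 1000 cells per well; test concentration not given here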; settings: S. cerevisiae YJM789 growth, higher = more signal, called active from +8 up or from −8 down
# [13] = fission yeast growth modulation, primary screen, strain 972, OD600, 24 h, no modulator (AID 1090);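 note: basal condition with compound alone and no growth modifier present; test concentration not given here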; settings: S. pombe 972 growth, higher = more signal, called active from +8 up or from −8 down
# [14] = S. cerevisiae growth modulation with rapamycin, primary screen, strain BY4716, OD600, 96 h (AID 1091); settings: higher = more signal, called active from +8 up or from −8 down; note: test concentration not given here
# [15] = biological target: Torsin-1A-interacting protein 2 (Homo sapiens) (UniProt Q8NFQ8); test: LULL1 binders on small-molecule microarray, primary screen, cell lysate, human LULL1 lysate, 635/667 nm fluorescence (AID 1092); settings: hLULL1 lysate binding, 635 nm fluorescence, higher = more signal;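 note: probe is lysate of COS7 cells overexpressing human LULL1; score merges per-feature 667 nm fluorescence with signal-to-noise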
# [16] = E. coli growth modulation, two-sided OD650, primary screen, E. coli filamentation project, strain DRC41, 24 h (AID 1093); settings: OD650, 24 h, higher = more signal, called active from +8 up or from −8 down;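 note: MC1000 strain lacking acrAB efflux and sulA so SOS filamentation is blocked; test concentration not given here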
# [17] = small-molecule microarray binders of probe aLefty2, primary screen, biochemical, biotinylated probe, 635/667 nm fluorescence (AID 1094); settings: higher = more signal;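 note: score merges spot fluorescence near 667 nm with spot signal-to-noise ratio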
# [18] = system: Noggin (protein binding on small-molecule microarray); test: Noggin binders on small-molecule microarray, primary screen, biochemical, 635/667 nm fluorescence (AID 1095); settings: 635 nm fluorescence, higher = more signal;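 note: score merges 667 nm feature fluorescence with signal to noise over triplicate slides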
# [19] = biological target: Neurogenic locus notch homolog protein 3 (Homo sapiens) (UniProt Q9UM47); test: NOTCH3 binders on small-molecule microarray, primary screen, biochemical, 635/667 nm fluorescence (AID 1096); settings: NOTCH3 binding, 635 nm fluorescence, higher = more signal
# [20] = small-molecule microarray binders of probe aEGFR, primary screen, biochemical, biotinylated probe, 635/667 nm fluorescence (AID 1097); settings: higher = more signal;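 note: probe is a biotinylated anti-EGFR antibody binding compounds printed on slides; score combines fluorescence near 667 nm and signal to noise of each spot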
# Sequence of Neurogenic locus notch homolog protein 2 (Homo sapiens) (Q04721 whole entry, looked up, canonical isoform): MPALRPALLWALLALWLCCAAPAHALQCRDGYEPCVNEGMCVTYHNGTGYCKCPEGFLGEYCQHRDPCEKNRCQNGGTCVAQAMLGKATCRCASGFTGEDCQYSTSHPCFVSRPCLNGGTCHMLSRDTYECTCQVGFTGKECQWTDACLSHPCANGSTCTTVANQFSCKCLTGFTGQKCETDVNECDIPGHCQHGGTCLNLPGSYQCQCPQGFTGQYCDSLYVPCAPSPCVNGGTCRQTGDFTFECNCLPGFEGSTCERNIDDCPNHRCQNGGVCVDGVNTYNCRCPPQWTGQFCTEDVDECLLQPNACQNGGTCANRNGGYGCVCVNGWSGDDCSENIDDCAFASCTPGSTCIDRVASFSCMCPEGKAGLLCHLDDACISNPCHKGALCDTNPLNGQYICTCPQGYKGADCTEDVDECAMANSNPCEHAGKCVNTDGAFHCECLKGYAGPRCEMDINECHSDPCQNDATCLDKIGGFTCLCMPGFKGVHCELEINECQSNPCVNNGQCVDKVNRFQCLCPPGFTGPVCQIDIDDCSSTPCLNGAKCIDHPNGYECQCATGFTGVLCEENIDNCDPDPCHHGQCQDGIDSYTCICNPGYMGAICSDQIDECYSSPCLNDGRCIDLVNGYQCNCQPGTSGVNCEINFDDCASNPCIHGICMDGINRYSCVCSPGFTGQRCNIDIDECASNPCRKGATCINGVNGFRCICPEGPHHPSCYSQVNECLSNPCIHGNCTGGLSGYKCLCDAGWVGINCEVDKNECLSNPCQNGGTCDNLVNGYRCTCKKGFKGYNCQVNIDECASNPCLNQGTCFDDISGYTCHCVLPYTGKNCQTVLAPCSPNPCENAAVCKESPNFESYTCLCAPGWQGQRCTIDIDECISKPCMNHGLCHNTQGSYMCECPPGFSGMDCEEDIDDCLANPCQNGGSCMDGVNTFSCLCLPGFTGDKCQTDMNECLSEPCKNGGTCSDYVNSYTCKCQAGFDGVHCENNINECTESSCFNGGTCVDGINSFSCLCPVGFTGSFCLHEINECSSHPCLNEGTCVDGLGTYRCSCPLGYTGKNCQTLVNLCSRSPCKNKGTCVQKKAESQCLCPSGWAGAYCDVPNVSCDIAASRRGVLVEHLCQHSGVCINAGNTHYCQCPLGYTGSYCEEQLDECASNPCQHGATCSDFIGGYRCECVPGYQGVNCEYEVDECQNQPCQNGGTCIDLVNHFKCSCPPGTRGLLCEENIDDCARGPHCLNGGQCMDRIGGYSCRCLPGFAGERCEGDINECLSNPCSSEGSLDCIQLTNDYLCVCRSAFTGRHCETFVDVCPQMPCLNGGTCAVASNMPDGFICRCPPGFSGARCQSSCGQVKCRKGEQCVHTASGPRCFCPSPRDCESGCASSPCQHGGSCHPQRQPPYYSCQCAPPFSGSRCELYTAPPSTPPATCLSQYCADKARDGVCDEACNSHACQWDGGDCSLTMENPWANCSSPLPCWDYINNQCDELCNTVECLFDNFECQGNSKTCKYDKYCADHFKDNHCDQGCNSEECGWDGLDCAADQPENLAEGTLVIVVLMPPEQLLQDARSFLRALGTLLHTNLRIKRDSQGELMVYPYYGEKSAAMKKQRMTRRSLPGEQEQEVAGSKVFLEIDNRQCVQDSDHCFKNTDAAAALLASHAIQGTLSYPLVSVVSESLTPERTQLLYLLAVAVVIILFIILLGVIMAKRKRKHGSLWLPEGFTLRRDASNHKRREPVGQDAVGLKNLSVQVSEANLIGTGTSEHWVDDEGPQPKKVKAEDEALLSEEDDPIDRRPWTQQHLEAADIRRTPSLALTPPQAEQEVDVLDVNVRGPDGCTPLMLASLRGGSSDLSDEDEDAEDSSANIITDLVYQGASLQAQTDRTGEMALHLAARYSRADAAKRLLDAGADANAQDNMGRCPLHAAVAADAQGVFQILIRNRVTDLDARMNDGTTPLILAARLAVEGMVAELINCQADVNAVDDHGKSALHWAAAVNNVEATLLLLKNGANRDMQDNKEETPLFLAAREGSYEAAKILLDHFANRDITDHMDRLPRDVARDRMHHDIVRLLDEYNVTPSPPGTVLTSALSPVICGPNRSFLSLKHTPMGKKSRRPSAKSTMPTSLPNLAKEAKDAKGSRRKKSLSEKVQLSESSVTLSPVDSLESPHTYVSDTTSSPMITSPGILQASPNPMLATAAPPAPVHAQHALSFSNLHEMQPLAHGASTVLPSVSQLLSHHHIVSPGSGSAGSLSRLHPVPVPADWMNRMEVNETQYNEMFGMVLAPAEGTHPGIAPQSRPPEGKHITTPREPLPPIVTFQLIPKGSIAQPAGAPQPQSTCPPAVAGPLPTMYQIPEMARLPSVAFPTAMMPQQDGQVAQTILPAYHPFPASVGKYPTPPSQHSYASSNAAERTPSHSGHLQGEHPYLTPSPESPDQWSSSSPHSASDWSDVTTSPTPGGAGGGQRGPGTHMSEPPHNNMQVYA
# Sequence of Neurogenic locus notch homolog protein 3 (Homo sapiens) (Q9UM47 whole entry, looked up): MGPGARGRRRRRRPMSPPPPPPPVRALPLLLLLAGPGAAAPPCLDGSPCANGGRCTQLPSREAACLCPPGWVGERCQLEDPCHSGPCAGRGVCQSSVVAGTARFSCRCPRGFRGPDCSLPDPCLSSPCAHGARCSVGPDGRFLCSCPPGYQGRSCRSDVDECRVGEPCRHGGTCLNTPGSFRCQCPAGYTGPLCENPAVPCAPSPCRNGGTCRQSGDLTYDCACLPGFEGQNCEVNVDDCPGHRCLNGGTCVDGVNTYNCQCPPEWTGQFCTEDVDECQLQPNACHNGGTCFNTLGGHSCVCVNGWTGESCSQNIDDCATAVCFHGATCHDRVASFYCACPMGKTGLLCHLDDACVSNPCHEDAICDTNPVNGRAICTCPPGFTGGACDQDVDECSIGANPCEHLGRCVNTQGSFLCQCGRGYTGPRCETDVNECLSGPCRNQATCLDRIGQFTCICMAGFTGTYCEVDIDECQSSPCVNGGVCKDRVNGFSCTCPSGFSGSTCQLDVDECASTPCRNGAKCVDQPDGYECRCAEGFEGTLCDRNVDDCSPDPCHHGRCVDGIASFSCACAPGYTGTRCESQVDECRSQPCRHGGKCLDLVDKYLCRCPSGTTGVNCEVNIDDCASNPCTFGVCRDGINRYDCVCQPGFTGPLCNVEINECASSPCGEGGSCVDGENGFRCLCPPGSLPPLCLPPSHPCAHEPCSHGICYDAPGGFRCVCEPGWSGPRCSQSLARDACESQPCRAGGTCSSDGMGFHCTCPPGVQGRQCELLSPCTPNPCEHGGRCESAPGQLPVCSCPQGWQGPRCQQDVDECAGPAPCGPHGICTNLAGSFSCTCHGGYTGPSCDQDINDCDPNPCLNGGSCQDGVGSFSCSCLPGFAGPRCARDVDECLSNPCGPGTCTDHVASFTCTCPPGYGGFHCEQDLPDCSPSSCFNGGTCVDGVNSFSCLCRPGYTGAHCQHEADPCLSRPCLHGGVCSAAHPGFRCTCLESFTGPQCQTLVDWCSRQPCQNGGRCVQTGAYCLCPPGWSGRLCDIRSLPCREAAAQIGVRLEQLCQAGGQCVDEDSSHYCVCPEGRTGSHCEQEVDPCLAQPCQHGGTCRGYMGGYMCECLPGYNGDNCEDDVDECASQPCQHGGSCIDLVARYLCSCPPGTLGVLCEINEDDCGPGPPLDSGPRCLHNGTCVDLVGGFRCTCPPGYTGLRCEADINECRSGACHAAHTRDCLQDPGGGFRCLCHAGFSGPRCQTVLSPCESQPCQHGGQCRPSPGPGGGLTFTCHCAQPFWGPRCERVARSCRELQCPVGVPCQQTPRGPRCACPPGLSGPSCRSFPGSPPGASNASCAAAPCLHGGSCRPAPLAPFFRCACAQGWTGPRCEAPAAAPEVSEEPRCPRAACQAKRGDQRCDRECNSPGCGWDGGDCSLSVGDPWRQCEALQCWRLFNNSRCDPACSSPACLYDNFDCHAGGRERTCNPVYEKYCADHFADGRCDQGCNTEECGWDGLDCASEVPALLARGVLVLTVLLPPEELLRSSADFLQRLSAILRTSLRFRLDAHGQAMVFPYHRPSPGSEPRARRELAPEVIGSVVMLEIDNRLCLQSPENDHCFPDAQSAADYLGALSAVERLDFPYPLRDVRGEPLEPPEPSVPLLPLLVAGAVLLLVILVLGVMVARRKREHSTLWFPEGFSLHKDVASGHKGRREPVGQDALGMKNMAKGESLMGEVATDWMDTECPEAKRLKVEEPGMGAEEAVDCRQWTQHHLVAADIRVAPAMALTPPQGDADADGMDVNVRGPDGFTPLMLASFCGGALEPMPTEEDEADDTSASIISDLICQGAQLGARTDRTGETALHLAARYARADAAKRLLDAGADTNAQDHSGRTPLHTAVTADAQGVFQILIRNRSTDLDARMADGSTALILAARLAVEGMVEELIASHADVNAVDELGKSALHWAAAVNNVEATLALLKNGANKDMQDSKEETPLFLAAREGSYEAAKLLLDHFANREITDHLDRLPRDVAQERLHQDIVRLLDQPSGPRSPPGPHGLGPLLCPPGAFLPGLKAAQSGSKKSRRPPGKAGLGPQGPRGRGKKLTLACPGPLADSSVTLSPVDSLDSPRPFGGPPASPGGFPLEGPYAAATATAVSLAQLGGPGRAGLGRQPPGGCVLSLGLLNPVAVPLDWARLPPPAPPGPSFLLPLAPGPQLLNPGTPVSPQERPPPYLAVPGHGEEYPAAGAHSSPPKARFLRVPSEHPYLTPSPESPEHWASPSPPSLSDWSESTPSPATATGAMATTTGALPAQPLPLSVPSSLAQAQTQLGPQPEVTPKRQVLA
SMILES,composite z-score [1],composite z-score [2],composite z-score [3],composite z-score [4],composite z-score [5],composite z-score [6],composite z-score [7],z-score [8],composite z-score [9],composite z-score [10],composite z-score [11],z-score [12],z-score [13],z-score [14],composite z-score [15],z-score [16],composite z-score [17],composite z-score [18],composite z-score [19],composite z-score [20]
COC(=O)[C@@]1(Cc2ccccc2N=[N+]=[N-])N=C(c2ccc(OCCCO)cc2)O[C@H]1c1ccccc1N=[N+]=[N-],0.663,0.192,0.0131,-0.0009,0.648,0.859,1.27,-0.492 (inactive),0.214,-0.0123,1.54,-1.13 (inactive),-3.84 (inactive),26.2 (active),2.05,1.51 (inactive),0.258,0.717,0.647,-0.0211
C[N+](C)(C)CCCCCCNC(=O)[C@H]1C[C@H]2C(=O)NCC(=O)N2[C@H]1c1ccc(O)cc1,-0.411,0.71,-0.0973,0.776,0.0422,1.52,1.17,4.03 (inactive),0.358,-0.744,1.46,-0.374 (inactive),0.332 (inactive),-0.489 (inactive),2.88,0.376 (inactive),-0.413,1.6,1.05,-0.12
NC(=O)NCC#Cc1ccc2c(c1)[C@]1(C(=O)N2)[C@H](C(=O)O)[C@H]2C(=O)O[C@H](c3ccccc3)[C@H](c3ccccc3)N2[C@@H]1c1ccc(OCCO)cc1,0.131,0.35,-0.139,0.0382,0.247,0.881,0.851,-0.359 (inactive),0.718,-0.0994,1.1,0.33 (inactive),0.459 (inactive),-0.524 (inactive),1.37,0.8 (inactive),-0.199,0.205,0.1,-0.181
COCCOC(=O)N1C(=O)[C@@]2(c3cc(C#CC4=CCCCC4)ccc31)[C@H](C(N)=O)[C@H]1C(=O)O[C@H](c3ccccc3)[C@H](c3ccccc3)N1[C@@H]2c1ccccc1OCCO,0.193,0.33,-0.0105,0.999,1.07,1.47,1.34,-0.343 (inactive),0.306,0.388,1.54,0.908 (inactive),0.0645 (inactive),1.99 (inactive),2.75,-0.0839 (inactive),-0.0028,0.551,1.11,-0.0056
[N-]=[N+]=NCc1ccccc1[C@H]1OC(c2ccc(OCCCO)cc2)=N[C@@]1(CCS(=O)(=O)c1ccccc1)C(=O)N1CCCCC1,0.974,1.28,0.248,0.4,1.51,1.79,1.33,0.225 (inactive),1.42,-0.191,1.55,0.341 (inactive),-0.0527 (inactive),3.75 (inactive),3.34,-0.334 (inactive),0.574,0.876,0.992,0.283
CCOC(=O)C1=C[C@@H](c2ccccc2)N(S(=O)(=O)c2ccc(C)cc2)[C@H]1c1ccccc1Cl,-0.508,0.544,0.168,1.1,1.5,0.264,0.857,-3.26 (inactive),0.945,-0.16,1.5,0.849 (inactive),2.19 (inactive),2.48 (inactive),2.8,-0.518 (inactive),0.0935,0.985,1.06,0.153
COCCOC(=O)N1C(=O)[C@@]2(c3cc(C#CC4=CCCCC4)ccc31)[C@H](C(=O)N1CCCCCCC1)[C@H]1C(=O)O[C@H](c3ccccc3)[C@H](c3ccccc3)N1[C@@H]2c1ccc(O)cc1,0.804,0.0395,-0.0226,0.119,0.464,-0.215,1.14,-0.472 (inactive),0.409,-0.31,1.56,-1.17 (inactive),0.509 (inactive),0.983 (inactive),2.88,1.53 (inactive),0.295,0.795,0.807,0.0383
O=C(NCCCCCNC(=O)/C(Cc1ccccc1)=N/O)OCc1ccccc1,-0.51,0.148,-0.25,0.293,0.421,-0.181,-0.422,-0.213 (inactive),0.152,-0.409,-0.276,-1.72 (inactive),-1.43 (inactive),-1.89 (inactive),-0.625,2.16 (inactive),-0.17,0.164,0.253,-0.127
COc1ccc(CN(C2=CC[C@@]3(C(N)=O)C(=O)C(Cl)=C(Cl)C(=O)[C@@]3(C#N)C2)S(=O)(=O)c2ccc(Br)cc2)cc1,-0.181,-0.0483,-0.0657,0.497,0.765,0.914,1.11,-0.991 (inactive),0.343,0.0176,-0.196,-1.62 (inactive),-2.63 (inactive),-0.266 (inactive),3.31,1.29 (inactive),0.0496,-0.0701,-0.366,-0.111
